The structures appear in SMILES notation. Screen size: about 190,000 compounds; about 220 (0.12%) were called active. Another 2% or so got no clear call; they are omitted. The sample holds actives, similar compounds and a random draw of the others, so the mix is not that of the screen.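 The calls were made as follows: active = GTP binding at least 20 percentage points away from the 100% baseline, in either direction, so actives lie on both sides; inconclusive = Compound likely fluorescent itself, or too few beads counted; inactive = the rest.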

For the assay, the target named is Ras-related C3 botulinum toxin substrate 1 (Homo sapiens) (UniProt P63000). Put plainly: GTP binding modulators of activated mutant Rac1, primary screen, biochemical, bead-based flow cytometry, multiplex, fluorescent GTP (AID 764). Conditions: GST-Rac1 activated beads, at 10 µM, actives lie on both sides, 100% means binding = to untreated wells. A general note: Flow cytometry measures light scatter and fluorescence of single cells or particles in a stream.
Regarding `COc1ccc(/C=N/n2c(C)cc(C)cc2=O)cc1`, the percent activity (GTP binding) was 97% (inactive). In the case of `CCCCc1ccc(NC(=S)NCCCN2CCOCC2)cc1` it was 94% (inactive). For `O=C(COC(=O)c1ccc(F)cc1)Nc1nc2ccc([N+](=O)[O-])cc2s1`, the percent activity (GTP binding) was 93% (inactive). Under `Cc1ccnc(NC(=O)CCC(=O)N(CC(=O)NCCc2ccccc2)Cc2cccs2)c1` stands 97% (inactive); under `CCC(C)(C)NC(=O)C(c1ccccn1)N(C(=O)c1csnn1)c1ccccc1` (configuration not stated), 96% (inactive); under `COc1ccc(-c2nc(N)sc2C2(O)C(=O)Nc3c(Br)cc(F)cc32)cc1OC` (configuration not stated), 95% (inactive). In the case of `Cc1cnc(C(=O)OCC(=O)N2CCc3ccccc32)cn1` it was 96% (inactive); in that of `COc1ccc(OC)c(S(=O)(=O)Nc2cccc(-c3ccc4nncn4n3)c2)c1`, 95% (inactive). In the case of `CCOc1cc(NS(=O)(=O)c2ccc(OC)cc2)c(OCC)cc1NC(C)=O` it was 97% (inactive); in that of `C/C=C/c1ccc(OCC(O)CN2CCCCCCC2)c(OC)c1` (configuration not stated), 96% (inactive).

As for `C=CCn1c(CNC(=O)c2ccco2)nnc1SCC(=O)c1ccc(OC)cc1`, the percent activity (GTP binding) was 97% (inactive). Under `Cc1ccc(SC(C)C(=O)NCc2ccc(F)cc2)cc1` (configuration not stated) stands 94% (inactive). Under `CC(C(=O)NCC1CCCCC1)N(C)Cc1cccc(Cl)c1` (configuration not stated) stands 95% (inactive); under `Cn1cnnc1SCC(=O)NNC(=O)COc1ccc(Br)cc1`, 98% (inactive).

As for `COCCCNC(NC(=O)c1ccc(OC)cc1)C(Cl)(Cl)Cl` (configuration not stated), the percent activity (GTP binding) is 95% (inactive). For `CC(=O)C1C(c2ccc(Cl)cc2)c2c(n[nH]c2C)CC1(C)O` (configuration not stated), the percent activity (GTP binding) was 97% (inactive). For `Brc1cc(/C=N/n2cnnc2)oc1Br`, the percent activity (GTP binding) is 100% (inactive). Under `Cc1ccc(C)c(NC(=O)CCC(=O)N/N=C2/CC(=O)CC(C)(C)C2)c1` stands 96% (inactive). In the case of `CN(C)C(=O)c1cccn(Cc2cccc(C(F)(F)F)c2)c1=O` it was 94% (inactive); in that of `O=C(O)c1cccc(NC(=O)c2cc(-c3cccc(Cl)c3)nc3ccccc23)c1`, 93% (inactive); in that of `CCc1ccc(N2CC(O)=C(c3nc4ccccc4c(=O)[nH]3)C2=N)cc1`, 94% (inactive). In the case of `CC1Cc2ccccc2N1S(=O)(=O)c1c(N)n(C)c(=O)n(C)c1=O` (configuration not stated), the percent activity (GTP binding) is 102% (inactive). In the case of `Cc1cccc2c1N(CCOc1ccccc1)C(=O)C2=O` it was 98% (inactive); in that of `COc1ccc(C2C(C#N)=C(N)N(c3ncn[nH]3)C3=C2C(=O)CCC3)cc1` (configuration not stated), 96% (inactive). As for `Cc1ccc(C(=O)Nc2cccc3ncccc23)cc1[N+](=O)[O-]`, the percent activity (GTP binding) is 94% (inactive). Under `COc1ccc(OC)c(CNC(=O)c2cc(=O)[nH]c3ccc(S(=O)(=O)N4CCCC4)cc23)c1` stands 95% (inactive); under `CCOC(=O)C(C)n1nc(-c2ccccc2)c2ccccc2c1=O` (configuration not stated), 96% (inactive); under `O=C(O)/C=C/c1cn(Cc2ccccc2)nc1-c1cccs1`, 130% [activator] (active). `CCC(=O)N1c2ccccc2NC2=C(C(=O)CCC2)C1c1ccco1` (configuration not stated): the percent activity (GTP binding) is 98% (inactive). In the case of `CCOC(=O)N1CCN(CCC(=O)Nc2cc(OC)ccc2OC)CC1` it was 96% (inactive); in that of `CCC(C)N(C(=O)COC(=O)C1C(C(=O)OC)=C(C)NC(C)=C1C(=O)OC)C1CCS(=O)(=O)C1` (configuration not stated), 95% (inactive).

Consider `CN(C)CCOc1cccc(Br)c1`, for which the percent activity (GTP binding) is 95% (inactive). Consider `O=C(CN1CCN(C/C=C/c2ccccc2)CC1)Nc1ccc(F)cc1F`, for which the percent activity (GTP binding) is 93% (inactive). Under `CCOc1ccc(Br)cc1S(=O)(=O)N1CCC(C(=O)O)CC1` stands 94% (inactive); under `Cc1ncc([N+](=O)[O-])n1CCOC(=O)c1ccc(Br)cc1`, 91% (inactive); under `CC(NC(=O)COC(=O)c1ccc(Cl)cc1O)c1ccc(F)cc1` (configuration not stated), 99% (inactive). On to `Cc1ccc(CSCC(N)C(=O)O)cc1` (configuration not stated), for which the percent activity (GTP binding) is 97% (inactive). Under `O=S(=O)(NCCc1ccc(F)cc1)c1cccc2cccnc12` stands 96% (inactive); under `CCCC(=O)NC(=S)Nc1ccc(CN2CCOCC2)cc1`, 95% (inactive); under `CC(CC(=O)C1C(C)C=CCC1(C)C)NNC(N)=O` (configuration not stated), 95% (inactive). In the case of `CC(C)N(C(=O)CSc1nc(COc2ccccc2)nc2ccccc12)C(C)C` it was 93% (inactive). In the case of `CC(=O)Nc1ccc(Sc2ccccc2C(=O)N2CCCC2)cn1` it was 98% (inactive); in that of `Cn1c(SCC(=O)NC2CCCCC2)nnc1-c1ccc(N)cc1`, 96% (inactive). For `CC(C)(C)NC(=O)NC(=O)COC(=O)C1(C)CC1(Cl)Cl` (configuration not stated), the percent activity (GTP binding) was 97% (inactive). Under `CCc1cc2c(=O)c(-c3nc4ccccc4n3C)c(CCCC(=O)O)oc2cc1OC(=O)C(C)(C)C` stands 94% (inactive); under `COc1ccc(C(=O)/C=C/c2ccc(OC3CSC3)cc2)cc1`, 95% (inactive). Under `CC(C)(C)CN1CCNC(=O)C1CC(=O)NC1Cc2ccccc2C1` (configuration not stated) stands 91% (inactive); under `CCOC(=O)c1sc(/N=C/C2=C(O)CC(C)(C)CC2=O)c(C(=O)OCC)c1C`, 95% (inactive). In the case of `COc1ccc(N2CCN(C(=O)CCSCc3ccccc3F)CC2)cc1` it was 92% (inactive); in that of `CSc1ncccc1C(=O)NC1CCCCCC1`, 96% (inactive); in that of `Cn1cccc1/C=C1\SC(=O)N(CC(=O)Nc2ccc(F)cc2)C1=O`, 95% (inactive). For the molecule `CCC(C)c1ccc(NC(=S)NCc2ccccn2)cc1` (configuration not stated), the percent activity (GTP binding) is 94% (inactive). As for `COc1ccc(N(CC(=O)Nc2ccc(C)cc2C)S(=O)(=O)c2ccccc2[N+](=O)[O-])c(OC)c1`, the percent activity (GTP binding) is 93% (inactive). In the case of `CCN1CCc2nc(NC(=O)c3cc(F)c(F)cc3Cl)sc2C1` it was 95% (inactive); in that of `Cc1cc(N2CCOCC2)nc2ccc(NC(=S)N3CCN(Cc4ccccc4)CC3)cc12`, 96% (inactive); in that of `COc1ccc(N2CCN(C(C)=C3C(=O)c4ccccc4C3=O)CC2)cc1`, 92% (inactive). Take `O=C(CP(=O)(c1ccccc1)c1ccccc1)N1CCOCC1`: the percent activity (GTP binding) was 92% (inactive). Under `C=CCN(CC=C)S(=O)(=O)c1ccc(C(=O)Nc2nc3c(s2)CCc2ccccc2-3)cc1` stands 54% (active); under `C/C(=N/N1CCN(Cc2cccc3ccccc23)CC1)c1cccnc1`, 95% (inactive). In the case of `O=C(Nc1ccc(N2CCOCC2)cc1)c1ccc(-c2ccccc2[N+](=O)[O-])o1` it was 93% (inactive); in that of `CS(=O)(=O)Nc1cccc(-c2cn3ccccc3n2)c1`, 96% (inactive); in that of `CCC(=O)Nc1ccc(Nc2nc(Cl)nc(Nc3ccc(NC(=O)CC)cc3)n2)cc1`, 94% (inactive). In the case of `COc1ccc(S(=O)(=O)N2CCN(C(=O)c3cc(C)oc3C)CC2)cc1` it was 97% (inactive); in that of `C1CC1Cc1noc(CN2CCN(CC3CC3)CC2)n1`, 94% (inactive); in that of `Cc1c(Cl)c([N+](=O)[O-])nn1CC(=O)NCC1CCCO1` (configuration not stated), 96% (inactive). `COc1cc2c(C(=O)N3CCN(C)CC3)c(CSc3ccccc3)n(C)c2cc1Br`: the percent activity (GTP binding) is 94% (inactive). In the case of `O=C(C1CC1)N1N=C2CCCCC2C1(O)C(F)(F)F` (configuration not stated) it was 96% (inactive); in that of `Cc1nn(CC2CC2)c(=O)n1N(C)c1ncc(C(F)(F)F)cc1Cl`, 96% (inactive). For `CC(=O)NC1(c2ccc(F)cc2)CCN(C(=O)c2c(F)cccc2F)CC1`, the percent activity (GTP binding) was 92% (inactive). In the case of `COc1cc(/C=N/NC(=S)Nc2cccnc2)cc(OC)c1O` it was 89% (inactive); in that of `CCOC(=O)CNC(=O)/C(=C\c1ccc(F)cc1)NC(=O)c1ccccc1`, 95% (inactive); in that of `O=C(CC1CCCCC1)NCc1ccco1`, 92% (inactive). In the case of `Cc1nc2ccccn2c1C(=O)NN=C1CCN(C)CC1` it was 98% (inactive). As to `O=Cc1ccc(OCc2cn3ccccc3n2)cc1`, the percent activity (GTP binding) is 97% (inactive). As to `CCCCN(C(=O)c1ccc(OC(F)(F)F)cc1)c1c(N)n(CCC)c(=O)[nH]c1=O`, the percent activity (GTP binding) is 96% (inactive). In the case of `CN1CCN(c2ccc(NC(=O)c3ccc4c(c3)OCCO4)cc2Cl)CC1` it was 98% (inactive). In the case of `COc1cc(N2C(=O)c3ccccc3C2=O)c(Cl)cc1C(=O)OCC(=O)N1CCOCC1` it was 97% (inactive); in that of `O=C(Nc1nnc(Cc2ccccc2)s1)c1cnccn1`, 99% (inactive); in that of `CCOC(=O)c1[nH]cnc1C(=O)Nc1ccccc1C`, 95% (inactive).

Consider `Cc1ccc(C)c(-n2cc(CN3CCN(C(=O)c4ncn[nH]4)CC3)c(-c3ccccc3)n2)c1`, for which the percent activity (GTP binding) is 95% (inactive). Under `C/C(CC(=O)Nc1ccc(C)cc1C)=N\NC(=O)C(C)C` stands 98% (inactive). In the case of `Cn1cc(Cl)c(C(=O)NNC(=S)Nc2cccc(Cl)c2)n1` it was 91% (inactive); in that of `COC(=O)C1=C(C)NC(=O)CC1c1ccccc1OC` (configuration not stated), 99% (inactive); in that of `Cc1nnc(CN(C)Cc2cn[nH]c2-c2ccc(-c3ccccc3)cc2)o1`, 97% (inactive). In the case of `CCOC(=O)C1=C(CC)OC(N)=C(C#N)C1c1ccc(F)cc1F` (configuration not stated) it was 93% (inactive); in that of `OCCC1CN(Cc2cccc(OC3CCCC3)c2)CCN1Cc1ccsc1` (configuration not stated), 95% (inactive).

Take `CN(C)N(C)C(=O)C(O)(c1ccccc1)c1ccccc1`: the percent activity (GTP binding) was 96% (inactive). In the case of `O=C(c1ccc2ccccc2n1)N1CCN(c2ccccc2Cl)CC1` it was 95% (inactive); in that of `CN(C)C(CNC(=O)c1cccc(C#N)c1)c1ccco1` (configuration not stated), 97% (inactive); in that of `COc1ccc(NC(=O)c2c(SC)nsc2SC)cc1`, 100% (inactive). For `CCOC(=O)C1=NOC(Cn2cc(C(C)=O)c(=O)[nH]c2=O)C1` (configuration not stated), the percent activity (GTP binding) is 92% (inactive).

On to `CN(C)S(=O)(=O)Oc1ccccc1C(=O)Nc1ccccc1Cl`, for which the percent activity (GTP binding) was 99% (inactive). For the molecule `Cc1ccc(NC(=O)C(=O)NCc2ccco2)c(C)c1`, the percent activity (GTP binding) is 98% (inactive). Under `CCOc1ccc(N2C(=O)Nc3ccccc3C2(O)C(=O)NCc2ccco2)cc1` (configuration not stated) stands 99% (inactive); under `Cc1cccc(N(C(=O)Cc2cccs2)C(C(=O)NCc2ccco2)c2ccncc2)c1` (configuration not stated), 101% (inactive); under `Cn1c(CCC(=O)OCC(=O)NCc2ccccc2Cl)nc(=O)c2ccccc21`, 95% (inactive). In the case of `COc1cc2sc(C)nc2cc1C` it was 95% (inactive).

These data come from PubChem BioAssay AID764 (NMMLSC, 2007).
